About 2,100 (0.6%) of roughly 350,000 compounds were called active. Inconclusive results (about 1%) are left out. Shown is part of a subset that was picked to be rich in actives. Values without a mark were called inactive.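 The calls were made as follows: active = activity change of -60% or lower, but not beyond a set lower limit; inconclusive = change between -60% and -40%, or beyond the set limit; inactive = change above -40%.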
These compounds were tested against Relaxin receptor 1 (Homo sapiens) (UniProt Q9HBX9) (assay: qHTS Assay for Antagonists of the Relaxin Receptor RXFP1). Settings: HEK293-RXFP1, relaxin-stimulated cAMP HTRF, 30 min; at 57.5 µM; stronger effect = lower value.
Relaxin receptor 1 (Homo sapiens), sequence (Q9HBX9 whole entry, looked up): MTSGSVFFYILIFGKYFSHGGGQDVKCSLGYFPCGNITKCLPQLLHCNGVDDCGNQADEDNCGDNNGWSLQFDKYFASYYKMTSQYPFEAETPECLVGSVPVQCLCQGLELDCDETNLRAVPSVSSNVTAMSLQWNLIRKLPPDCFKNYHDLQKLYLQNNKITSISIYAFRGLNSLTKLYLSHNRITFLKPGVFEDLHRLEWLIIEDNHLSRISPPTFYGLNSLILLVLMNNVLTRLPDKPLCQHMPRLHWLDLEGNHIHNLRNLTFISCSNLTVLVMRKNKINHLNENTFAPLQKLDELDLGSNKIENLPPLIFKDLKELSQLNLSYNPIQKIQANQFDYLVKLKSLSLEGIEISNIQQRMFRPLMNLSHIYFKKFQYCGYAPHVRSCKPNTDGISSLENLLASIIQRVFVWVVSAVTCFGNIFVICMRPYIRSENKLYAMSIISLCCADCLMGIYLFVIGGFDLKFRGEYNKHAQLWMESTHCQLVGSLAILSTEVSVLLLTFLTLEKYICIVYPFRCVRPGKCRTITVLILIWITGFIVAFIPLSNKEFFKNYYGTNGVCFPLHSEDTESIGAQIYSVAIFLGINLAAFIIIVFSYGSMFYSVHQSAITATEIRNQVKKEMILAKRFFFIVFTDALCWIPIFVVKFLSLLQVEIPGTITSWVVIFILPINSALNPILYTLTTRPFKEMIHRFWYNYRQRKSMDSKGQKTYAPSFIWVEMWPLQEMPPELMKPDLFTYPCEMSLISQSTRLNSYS
From the text: The relaxin hormone is involved in the variety of biological functions in normal tissues and diseases. The role of relaxin is well-established in female reproduction and parturition, mammary gland and endometrial development, maintenance of myometrial quiescence during pregnancy. Relaxin signaling through its G protein-coupled receptor (GPCR) RXFP1 results in ECM remodeling through regulation of collagen deposition, cell invasiveness, proliferation and overall tissue homeostasis. […] Recombinant human relaxin (rhRlx) is currently being tested in clinical trials as a protective agent in congestive heart failure, in treating severe preeclampsia, and as an anti-fibrotic agent in various organs. […] Upon relaxin binding RXFP1 activation leads to the activation of adenylate cyclase (AC) via G?s. cAMP will activate PKA, which phosphorylates many signaling proteins. Thus, detection of cAMP increase is an easy and reliable indication of relaxin receptor activation. To screen for antagonists of the relaxin receptor, a HEK293T cell line stably transfected with RXFP1 was used. RXFP1 activation by relaxin in presence of various concentrations of tested compounds was assayed by changes in cAMP levels as detected with a time-resolved fluorescence energy transfer (TR-FRET) cAMP detection kit.
For the primary screening, we used HTRF(R) (Homogenous Time-Resolved Fluorescence) cAMP HiRange assay (Cisbio Bioassays, 62AM6PEJ). Presence of cAMP in the cell lysate disrupts binding between the Cryptate-labeled anti-cAMP and d2-labeled cAMP pair, leading to a decrease in TR-FRET signal. The libraries were screened at two doses (57microM and 11microM), followed by a confirmation of the hits at 7-point serial dilution in the range of final concentrations [57microM - 78nM]. Data were normalized to the controls for basal activity (buffer only) and 100% activity (5 nM porcine relaxin). The EC50 values were determined from concentration-response data modeled with the standard Hill equation. NCGC Assay Protocol Summary: HiHEK (Hawaiian HEK293 LGR7 stably transfected with human RXFP1) were grown in the following media: DMEM+10%FBS+Pen/Strep + Geneticin (1mg/ml). For the assay, the cells were seeded in DMEM+Pen/Strep (with no serum & selective antibiotics) at 2,100 cells/ 3microl/well with MultiDrop Combi dispenser (Thermo Scientific, Logan, UT) onto white tissue culture treated solid bottom1536-well plates (Greiner #789173-F) and allowed to attach/recover overnight at 37 degrees C, 5% CO2. Next, 23nl/well of compound solutions in DMSO were transferred into wells with a pintool (Kalypsis, San Diego, CA). […] EC80 (relaxin at 50pM final concentration) was dispensed to the rest of the plate except columns 1&2 which were used as a negative control (EC0, buffer only), 1microl/well also. The cells were stimulated by relaxin in the presence of compounds for 30 minutes at 37 degrees C, 5% CO2. The detection reagents were prepared individually by dilution in Lysis buffer (supplied with the assay kit) just prior to dispensing. 1microl/well of cAMP-d2 and 1microl/well anti-cAMP-Eu3+-Cryptate antibodies were added simultaneously with BioRAPTR FRDtrade mark Workstation (Beckman Coulter). The plates were incubated at ambient temperature for 30 minutes and, then, FRET signal was read on Envision plate reader (PerkinElmer, Waltham, MA), at wavelengths 340nm (excitation), 615nm & 665nm (emission of donor and acceptor channels respectively).
% is scaled to controls: 0 for no effect and ±100 for the full control effect.

Question: How did the activity change, negative = inhibition turn out when `O=c1c2ccccc2nc(CBr)n1-c1ccc(Cl)cc1` was run?
Answer: 8.62%

Question: For `CC1N=C(N)OC1c1ccccc1` (stereo not given), which activity change, negative = inhibition is on record?
Answer: 7.33%

Question: For `O=C1NC(=O)N(Cc2ccco2)C(=O)/C1=C\c1ccc(-c2ccc(F)cc2)o1`, which activity change, negative = inhibition is on record?
Answer: -116% (active)

Question: How did the activity change, negative = inhibition turn out when `O=S(=O)(O)C(F)(F)C(F)(F)C(F)(F)C(F)(F)F` was run?
Answer: 19.3%

Question: How did the activity change, negative = inhibition turn out when `COc1cccc(N2C(=O)NC(=O)/C(=C\c3cn(C)c4ccccc34)C2=O)c1` was run?
Answer: 1.09%

Question: How did the activity change, negative = inhibition turn out when `O=C1NC(=O)C(Cc2ccccc2)C(=O)N1` was run?
Answer: 13.2%

Question: How did the activity change, negative = inhibition turn out when `O=C1NC(=O)N(Cc2ccco2)C(=O)/C1=C\c1cccn1CCOc1ccccc1` was run?
Answer: 2.7%

Question: With `COC(=O)C1=C(c2ccc(OCc3ccccc3)cc2)C[C@@H]2CC[C@H]1N2C(=O)NCc1ccc(Cl)cc1` as the compound, how does the activity change, negative = inhibition read?
Answer: -0.858%

Question: `CC(c1ccccc1)(c1ccccc1)c1ccncc1` was tested. Which activity change, negative = inhibition did it give?
Answer: -80.6% (active)

Question: Which activity change, negative = inhibition does the source give for `CCCOC(=O)c1cncn1C(C)c1ccccc1` (stereo not given) here?
Answer: 12.5%

Question: With `C[C@H]1CN([C@@H](C)CO)C(=O)CCCn2nncc2CO[C@H]1CN(C)C(=O)Oc1ccccc1` as the compound, how does the activity change, negative = inhibition read?
Answer: -9.78%

Question: `Cc1cccc(N2C(=O)NC(=O)/C(=C\c3cnn(-c4ccccc4)c3)C2=O)c1` was tested. Which activity change, negative = inhibition did it give?
Answer: -97.1% (active)

Question: `Cc1cc(/C=C2/C(=O)NC(=O)N(Cc3ccco3)C2=O)c(C)n1-c1ccc(C(=O)O)cc1` was tested. Which activity change, negative = inhibition did it give?
Answer: 7.49%

Question: Which activity change, negative = inhibition does the source give for `CCC1(CC(C)c2ccccc2)C(=O)NC(=O)NC1=O` (stereo not given) here?
Answer: -60.5% (active)

Question: For `O=C1NC(=O)C(CCOc2ccccc2)(CCc2ccccc2)C(=O)N1`, which activity change, negative = inhibition is on record?
Answer: 1.73%

Question: How did the activity change, negative = inhibition turn out when `CC1=C(C(=O)O)N2C(=O)[C@@H](N)[C@H]2SC1` was run?
Answer: 7.08%

Question: For `c1cc2c(c(NC3=NCCCS3)c1)CCCC2`, which activity change, negative = inhibition is on record?
Answer: 4.47%

Question: Which activity change, negative = inhibition does the source give for `CCCCC1C(=O)NC(=O)N(C2CCCCC2)C1=O` (stereo not given) here?
Answer: -10.8%

Question: With `CCCCCCCCCCCCn1ccc(=N)cc1` as the compound, how does the activity change, negative = inhibition read?
Answer: -73.7% (active)

Question: For `CC(=CCOc1ccc2ccc(=O)oc2c1)C1=CC(=O)C(C)(C)O1`, which activity change, negative = inhibition is on record?
Answer: 1.36%

Question: For `O=C1NC(=O)N(c2ccccc2)C(=O)/C1=C/c1ccc([N+](=O)[O-])s1`, which activity change, negative = inhibition is on record?
Answer: -11.7%

Question: With `CO[C@]12CC[C@@]3(C[C@@H]1[C@](C)(O)C(C)(C)C)[C@@H]1Cc4ccc(O)c5c4[C@@]3(CCN1CC1CC1)[C@H]2O5` as the compound, how does the activity change, negative = inhibition read?
Answer: -34%

Question: With `COc1ccc(C2C=C(C)Oc3c2c(=O)oc2ccccc32)cc1OC` (stereo not given) as the compound, how does the activity change, negative = inhibition read?
Answer: -2.25%

Question: How did the activity change, negative = inhibition turn out when `Cc1ncoc1C(=O)NCC1=C(c2cccc3ccccc23)C[C@@H]2CC[C@H]1N2Cc1ccco1` was run?
Answer: -0.31%

Question: Which activity change, negative = inhibition does the source give for `C[C@H]1CN([C@@H](C)CO)C(=O)CCCn2nncc2CO[C@H]1CN(C)C(=O)Oc1cccc2ccccc12` here?
Answer: 3.41%

— PubChem BioAssay AID1259400 (National Center for Advancing Translational Sciences (NCATS), 2018)
